Compounds with a hit are over-represented: about 31% of the library has one in this group of screens.
CYP2C19 activ: human CYP2C19 activators, primary screen, biochemical, luminescence; 96,000 tested, under 10 active; activation factor at 5 µM; AID 1025, 2008; recombinant CYP2C19, luciferin-H EGE luminescence; stronger effect = higher value; 0 = fully inhibited enzyme, 1 = untreated enzyme;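 active means activation factor of at least 2 at 5 µM in the primary screen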;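 further: 0 = wells with 2.5 mM tranylcypromine and 1 = vehicle-only wells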
Target sequence (P33261 whole entry, looked up): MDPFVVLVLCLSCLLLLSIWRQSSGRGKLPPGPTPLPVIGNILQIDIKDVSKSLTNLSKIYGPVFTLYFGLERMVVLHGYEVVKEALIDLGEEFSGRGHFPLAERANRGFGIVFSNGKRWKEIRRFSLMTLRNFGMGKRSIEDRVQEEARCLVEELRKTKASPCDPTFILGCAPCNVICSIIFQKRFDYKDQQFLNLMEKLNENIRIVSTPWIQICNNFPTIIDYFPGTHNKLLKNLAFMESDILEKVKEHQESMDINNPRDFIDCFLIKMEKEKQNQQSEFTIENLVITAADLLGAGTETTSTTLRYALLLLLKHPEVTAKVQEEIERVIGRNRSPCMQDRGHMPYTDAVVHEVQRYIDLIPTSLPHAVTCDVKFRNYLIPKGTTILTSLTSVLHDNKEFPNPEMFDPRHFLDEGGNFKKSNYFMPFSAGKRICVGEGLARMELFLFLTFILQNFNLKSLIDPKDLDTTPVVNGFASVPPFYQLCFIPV
CYP2C9 inh: blockers of cytochrome P450 2C9 activity – biochemical, luminescence, ADME assay, primary screen | 96,000 tested, 20% active | P11712 | inhibition, % at 5 µM | CYP2C9 Supersomes, luciferin-H conversion;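 active means blocking of liver enzyme CYP2C9 beyond about 50% at 5 µM, limit read from the data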
CYP2C9 activ: human CYP2C9 activators, primary screen, biochemical, luminescence. Cytochrome P450 2C9 (Homo sapiens), P11712. recombinant CYP2C9, luciferin-H conversion; stronger effect = higher value; factor 1 = untreated enzyme, 0 = blocked. activation factor at 5 µM. 96,000 tested, 1.4% active. AID 1024, 2008;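 active means activation factor of 2 or more for CYP2C9 at a 5 µM dose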;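 further: 0 = sulfaphenazole-blocked wells and 1 = vehicle-only wells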
PLAP activator: PLAP enzyme activators, biochemical, luminescence, HTS; Alkaline phosphatase, placental type (Homo sapiens), P05187; purified PLAP enzyme, luminescent substrate read-out; stronger effect = higher value; activation fold at 20 µM; 96,000 tested, 1.2% active; AID 696, 2007; in the data active means activation fold above about 2
CYP2C19 inhib: blockers of cytochrome P450 2C19 activity – biochemical, luminescence, ADME assay, primary screen; P33261; AID 778, 2007; 96,000 tested, 21% active; inhibition, % at 5 µM; CYP2C19 Supersomes, luciferin-H EGE luminescence, 30 min;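 active means CYP2C19 inhibition above a set limit at 5 µM in the primary screen, cut at about 50% in these data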;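 further: plate controls were negative control wells for no effect and 2.5 mM tranylcypromine positive control for full effect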
Numbers without * were called inactive.

SMILES	CYP2C19 activ	CYP2C9 inh	CYP2C9 activ	PLAP activator	CYP2C19 inhib
Cc1noc(C)c1COC(=O)[C@H](C)NS(=O)(=O)c1ccc(Cl)c(Cl)c1	0	61.5*	0.4	1.6	97.9*
CCc1ccc(NC(=O)c2ccc(C3SCC(=O)N3CCc3ccccc3)cc2)cc1 (stereo not drawn)	0.5	66.0*	0.3	1.4	47.4
COc1ccccc1N1CCN(C(=O)COc2ccc(Cl)cc2Br)CC1	0.5	7.9	0.9	1.7	54.5*
O=C(c1cc2nc(-c3cccs3)cc(C(F)(F)F)n2n1)N1CCCc2ccccc21	0.9	10.3	0.9	1	13.9
O=C(CCC(=O)OCC(=O)c1cccc([N+](=O)[O-])c1)Nc1cccc(Cl)c1Cl	1	0.1	1	0.9	-0.8
Cc1ccc2c(c1)c1c(n2CC(O)Cn2c(C)nc3ccccc32)/C(=N\O)CCC1 (stereo not drawn)	0.5	95.5*	0	1.5	54.0*
CCCC1=C(C(=O)OCC)C(c2ccc(N(C)C)cc2)n2ncnc2N1 (stereo not drawn)	0.8	13.6	0.9	1.2	16.3
Cc1ccccc1NC(=O)CN1CCC(NC(=O)Nc2ccccc2)CC1	0.7	26.6	0.7	0.9	29.6
Cc1cccc(NC(=O)CNc2cc(C)ccc2C)c1	0.2	26.1	0.7	1.1	84.2*
COc1cccc(NC(=O)CCc2nc(-c3ccccc3F)no2)c1	0.7	60.1*	0.4	0.8	26.3
Cc1onc(-c2ccccc2)c1C(=O)Nc1nc(-c2ccc(F)c(F)c2)cs1	0.2	67.8*	0.3	1.1	78.8*
COc1ccc(N(C(=O)c2cccc(OC)c2OC)C2C=CS(=O)(=O)C2)c(OC)c1 (stereo not drawn)	1.1	-14.3	1.1	1	-7.9
O=C(Nc1ccc2c(c1)OCCO2)C1CCN(C(=O)c2ccc(Br)cc2)CC1	0.5	85.0*	0.2	1.1	47.7
CC(O)CNc1nc2ccccc2n1CC(=O)NCCc1ccc(Cl)cc1 (stereo not drawn)	0.5	36.3	0.6	1.5	50.3*
Nc1ccc(Oc2ccc3nc(-c4ccccc4)c(-c4ccc([N+](=O)[O-])cc4)nc3c2)cc1	0.8	56.0*	0.4	1	18.2
Cc1ccc(-c2nc3ncccc3o2)cc1NC(=O)c1sc2ccccc2c1Cl	0.8	43.1	0.6	0.8	15.3
CCC(C)Cn1c(C(C)O)nc2ccccc21 (stereo not drawn)	1	17.3	0.8	1	1.0
CCOC(=O)/C(C#N)=C1/SC(C)C(=O)N1c1ccc(Br)cc1 (stereo not drawn)	0	71.8*	0.3	1.3	95.4*
COc1cc2c(cc1OC)CN(C(=O)COc1ccc(C#N)cc1)CC2	0.8	35.5	0.6	1	20.6
O=C(N/N=C/c1ccc(OC(=O)c2cccs2)cc1)c1cccc(F)c1	1.1	12.3	0.9	1.2	-8.6
Cc1nnc2sc(-c3cccc4ccccc34)nn12	0.9	-1.4	1	0.9	6.4
Cc1cc(C)nc(-n2nc(C)cc2NC(=O)c2cccc(S(=O)(=O)N3CCOCC3)c2)n1	0.9	27.6	0.7	1.1	5.2
CN(C)c1oc(-c2ccccc2Cl)nc1S(=O)(=O)c1ccccc1	0.2	-43.9	1.4	0.9	78.7*
Cc1nc2ccccc2c(=O)n1/N=C/c1cn(-c2ccccc2)nc1-c1cccs1	0.2	98.1*	0	1.7	80.0*
CCOc1cccc(-c2nnc3sc(COc4ccccc4)nn23)c1	1.1	4.8	1	0.9	-5.4
SMILES	CYP2C19 activ	CYP2C9 inh	CYP2C9 activ	PLAP activator	CYP2C19 inhib
CC(C)NC(=O)c1cc2cc(Br)ccc2oc1=O	0.4	50.0*	0.5	1.6	61.3*
Cc1cccc(C)c1NC(=O)C1(NC(=O)C2CCCN2C(=O)OC(C)(C)C)CCCCC1 (stereo not drawn)	1.1	-12.5	1.1	1.2	-13.5
Cc1ccc(NC(=O)C(=O)c2c(-c3ccccc3)cc3ccccn23)cc1S(=O)(=O)N1CCOCC1	0.1	-18.5	1.2	1.6	87.6*
CCN(C(=O)CSc1nnc(NC2CCCCC2)s1)C1CCS(=O)(=O)C1 (stereo not drawn)	1.2	-7.0	1.1	1	-23.2
CC(C)(C)c1nnc2sc(SCCN3C(=O)c4ccccc4C3=O)nn2c1=O	0.8	46.7	0.5	1	21.9
Cn1nc(-c2ccc(Cl)cc2)nc2c(=O)n(C)c(=O)nc1-2	0	92.9*	0.1	0.9	98.2*
Cc1cc(C)c(NC(=O)CN2C(=O)NC3(CCOc4ccccc43)C2=O)c(C)c1 (stereo not drawn)	1	0.0	1	1.1	-1.9
COc1cc(NC(=O)c2ccccc2Cl)c(OC)cc1NC(=O)CN1CCOCC1	0.9	44.7	0.6	1.5	13.1
CCCCOc1ccc(/C=C/C(=O)NCCc2nc3ccccc3[nH]2)cc1	0.7	33.5	0.7	1.1	32.3
CC1CCCC(C)N1C(=O)CSc1nnc(-c2c[nH]c3ccccc23)o1 (stereo not drawn)	0.7	-8.3	1.1	1	27.5
CNCCCNCc1ccc(SC)cc1	1	3.4	1	0.8	0.8
CCOC(=O)C1CCN(C(=O)N(C)C)CC1	1	12.9	0.9	1.1	3.4
CCOc1ccc(CN2CCC(=O)NC2=O)cc1	0.8	-18.9	1.2	1	18.0
Cc1ccccc1Nc1nnc(SCc2cc([N+](=O)[O-])cc3c2OCOC3)s1	0	62.0*	0.4	2*	99.5*
CC(=O)c1c(C)nn(C(=O)N2CCOCC2)c1C	1	-2.4	1	0.9	-4.5
CCOC(=O)c1nn(-c2ccc(C)cc2)c(C)c1C(C)=O	0.1	1.4	1	1.3	87.6*
COc1cccc2sc(NC(=O)c3ccc(S(=O)(=O)N4CCOCC4)cc3)nc12	0.4	86.4*	0.1	1	64.0*
CC1(C)CC(=O)C(CCC(=O)c2ccccc2)C(C)(C)N1 (stereo not drawn)	1	-5.8	1.1	1	-0.2
CC(C)n1c(SCc2ccccc2F)nc2c1c(=O)n(C)c(=O)n2C	0.4	73.7*	0.3	1.5	59.6*
Cc1ccc(-c2nnn(CC(=O)O)n2)cc1	1.1	2.6	1	0.8	-9.3
CCOc1cc(OCC)cc(C(=O)Nc2cccnc2)c1	1.1	22.8	0.8	0.8	-6.7
CCOC(=O)C1CCN(C(C(=O)Nc2ccc3c(c2)OCCO3)c2ccccc2)CC1 (stereo not drawn)	0.9	88.9*	0.1	1.4	13.2
CCOC(=O)c1ccc(NS(=O)(=O)N2CCCCCC2)cc1	0.9	67.5*	0.3	1.1	8.7
Cc1ccc2cc(CNC(C)C)c(=O)[nH]c2c1	1	4.4	1	0.9	4.5
COc1ccc(CC(=O)N2CCCc3ccccc32)cc1OC	0.6	-14.2	1.1	1	38.4
COc1ccc(S(=O)(=O)Nc2cc(C)ccn2)cc1OC	0.6	-69.8	1.7	1	42.8
CCC(Cc1ccccc1)NC(=O)C1CCC(CNc2c(N3CCCC3)c(=O)c2=O)CC1 (stereo not drawn)	0.9	7.5	0.9	1.7	9.9
